Measurements published in PubChem BioAssay (NCI).
Several values for one entry are separate records, joined by “and”; a condition that tells them apart may be missing. Equal values may be shown once. The panel holds about 79,000 compounds, 15% with a hit somewhere; the sample as a whole holds those more often. Unmarked numbers belong to inactive results. Activity calls are given as the source filed them. Cut-off read from the data, not from the text of the source: active = growth inhibition above about 70%; inactive = the rest.

Columns and labels:
[1] = NCI Yeast Anticancer Drug Screen. Data for the rad50 strain (AID 155);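 note: 0% = growth of vehicle-only cultures of the same strain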; settings: S. cerevisiae rad50 strain growth inhibition; at 50.0 µM; active compounds read high
Outline: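 A DNA repair-deficient yeast mutant serves as the test organism; compound-induced growth inhibition is calculated against vehicle-treated cells.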

[2] = NCI Yeast Anticancer Drug Screen. Data for the mec2-1 strain (AID 157); settings: S. cerevisiae mec2-1 strain, at 50.0 µM, active compounds read high
Outline: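 Growth inhibition is read against vehicle-treated controls after compound exposure of the mec2-1 yeast strain, which is defective in DNA damage repair or cell cycle control.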

[3] = NCI Yeast Anticancer Drug Screen. Data for the sgs1 mgt1 strain (AID 161);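 note: 0% = growth of cultures given vehicle only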; settings: S. cerevisiae sgs1 mgt1 strain, at 50.0 µM, active compounds read high
Outline: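 Compounds are added to genetically altered yeast, and growth is compared with cultures given vehicle alone to give percent inhibition.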

[4] = NCI Yeast Anticancer Drug Screen. Data for the cln2 rad14 strain (AID 165);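 note: 0% = growth equal to vehicle treated cultures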; settings: S. cerevisiae cln2 rad14 strain, at 50.0 µM, active compounds read high
Outline: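 Growth inhibition, relative to vehicle-treated controls, is the read-out. The test organism is a yeast strain with defined genetic alterations, cln2 rad14.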

[5] = NCI Yeast Anticancer Drug Screen. Data for the bub3 strain (AID 167); settings: S. cerevisiae bub3 mutant strain, at 50.0 µM, active compounds read high
Outline: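 Inhibition values come from growth of compound-treated mutant yeast normalised to vehicle-treated controls.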

[6] = NCI Yeast Anticancer Drug Screen. Data for the mlh1 rad18 strain (AID 175); settings: S. cerevisiae mlh1 rad18 strain growth inhibition; at 50.0 µM; active compounds read high
Outline: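 Cells of a genetically altered yeast strain, deficient in DNA damage repair, were treated with compound. Their growth was then compared with that of vehicle-treated cultures to give inhibition.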

SMILES	growth inhibition [1]	growth inhibition [2]	growth inhibition [3]	growth inhibition [4]	growth inhibition [5]	growth inhibition [6]
c1ccc(N2CCNCC2)nc1	-6.4%	-4.3%	9.2%	6.9%	8.25%	0.15%
CC(=O)O.CC(=O)O.[Co+2].[NH-]C(CCC(N)=O)C(=O)O.[NH-]C(CCC(N)=O)C(=O)O (stereo not given)	15.2%	13.4%	34.2%	-4%	22.3%	19.9%
CCC1(CC(C)(C)Cl)C(=O)NC(=O)NC1=O	-4.55%	-7.7%	-21.4%	-30.7%	3.45%	-20%
O=P1(CCBr)NCCCO1 (stereo not given)	-5.25%	14.6%	-3.6%	-59.4%	-10.4%	7.5%
N.N.N.N.O=S(=O)([O-])[O-].[Co+3].[OH3+].[OH3+]	2.25%	-0.6%	-22.5%	26.1%	-4.7%	-0.15%
CNC(=O)c1cc(N(CCCl)CCCl)c([N+](=O)[O-])cc1[N+](=O)[O-]	-3.15%	-17.5%	-6.05%	10%	-3.15%	19.4%
O=NN1CCOCC1	-36.5%	11.1%	14.8%	-15.7%	-1.6%	31.1%
CC(=O)O.CC(=O)O.CC(=O)O.CC(=O)O.CC(=O)O.CC(=O)O.O.[Ti].[Ti]	-6.65%	-23.8%	-23.6%	-4.2%	-10.1%	-34%
[N-]=[N+]=C1CNC(=O)NC1=O	9.9%	-19.6%	-10.6%	0.05%	-0.15%	1.05%
CSCCC([NH-])C(=O)O.CSCCC([NH-])C(=O)O.[Cu+2] (stereo not given)	-18.1%	7.95%	-9.2%	-33.3%	-13.1%	-2.5%
CC(=O)[O-].CC(=O)[O-].CC(=O)[O-].CC(=O)[O-].[Mo+2].[Mo+2]	-6.5%	2.1%	0.1%	3.25%	1.85%	5.6%
OC1(CN2CCCCC2)N=C(c2ccccc2)c2ccsc2-n2cccc21 (stereo not given)	-19.6%	-22.6%	-25.2%	22.2%	-11.5%	-3%
CC(=O)c1ccccc1O.[Cr]	3.05%	-32.3%	19.3%	3.75%	-18.3%	21.2%
CCN(CCCl)CCCCCNc1c2ccccc2nc2ccc(OC)cc12	84.5% (active)	84.5% (active)	83% (active)	84.3% (active)	78.8% (active)	76% (active)
Cc1nc2ccccc2c(=O)n1-c1ccc(N(CCCl)CCCl)cc1	-0.6%	-9.25%	-17.1%	-6.9%	4.8%	4.5%
CC1=NN(c2cccc(S(=O)(=O)O)c2)C(=O)C1N=Nc1cc(Cl)cc(S(=O)(=O)O)c1O.O.[Cr] (stereo not given)	-19.4%	-25.1%	3.1%	-0.7%	8.35%	9.35%
CCOP(=O)(OCC)C1CC(C(C)C)CC=C1C (stereo not given)	5.4%	-8.95%	-2.15%	1.25%	3.75%	15.1%
CC(C)Oc1ccccc1OC(=O)N(C)C=O	-15.9%	-2.7%	-6.8%	-18%	-17.3%	-15.4%

SMILES	growth inhibition [1]	growth inhibition [2]	growth inhibition [3]	growth inhibition [4]	growth inhibition [5]	growth inhibition [6]
NC(=NCCCC(NCc1ccccc1)C(=O)O)N[N+](=O)[O-] (stereo not given)	16.3%	17.6%	16.6%	16.9%	6.85%	16.1%
CC1(C(=O)O)C2[Se]c3[se]ccc3C2C1(C)C(=O)O (stereo not given)	-3.45%	-12.7%	-3.5%	-12.2%	1.8%	-4.55%
CCC[CH2][Sn]([CH2]CCC)([CH2]CCC)[CH2]S(=O)(=O)O	99.3% (active)	98.8% (active)	98.9% (active)	98.2% (active)	99.4% (active)	99% (active)
O=C(c1ccccc1)C1C(C(=O)c2ccccc2)N1Cc1ccccc1 (stereo not given)	5% and 21.4%	9.9% and 4.5%	3.8% and -9.95%	2.8% and -1.2%	27.2% and 9%	-7.8% and 6.65%
CC(=O)CC(C)=O.CC(=O)CC(C)=O.CC(=O)CC(C)=O.[Cr]	20.2%	-8.3%	1.05%	-27.7%	4.3%	13.2%
O=C([CH-]C(=O)C(F)(F)F)c1ccco1.O=C([CH-]C(=O)C(F)(F)F)c1ccco1.O=C([CH-]C(=O)C(F)(F)F)c1ccco1.[Ru+3]	8.2%	-11%	-19.6%	-11.6%	1.95%	11.7%
OCC(Br)(Br)Br	44.4%	-4.3%	19.5%	3.7%	-2.55%	27.9%
CC(=O)N[C@@H](C[S-])C(=O)O.O=[N+]([O-])O.[Ag+]	-1.95%	0.95%	53.8%	25.1%	19.9%	21.1%
Cc1csc2n/c(=N/[N+](=O)[O-])sn12	51.5%	26.9%	46.8%	-12.5%	50.4%	44.1%
COc1ccc2c(c1O)-c1cc(O)cc3c1C(C2)NCC3 (stereo not given)	13.7%	21.8%	-12.5%	7.25%	8.65%	30.9%
O=c1ccc(=O)[nH][nH]1	6.25% and 36.3% and -4.05%	10.2% and 23.1% and -12.5%	5.6% and 7.25% and -6.05%	3.85% and 27.6% and -7.1%	1.65% and 30% and 26.9%	10.8% and 16.1% and 6.25%
Cc1cc(C)n(SC(Cl)(Cl)Cl)n1	-12.3%	28.3%	-15.3%	-4.6%	7.45%	-13.7%
CC1(C)C(=O)C=CC2(C)C3CCC4(C)C(O)CCC4(C)C3CCC12 (stereo not given)	9.6%	-10.2%	7.2%	-30.1%	13.8%	20.1%
Nc1nnc[se]1	7.85%	5.35%	-8.1%	-1.55%	-4.2%	-1.6%
CC1CC2OC(=O)C(CN3CC3)C2CC2(C)C(O)CC(O)C12 (stereo not given)	32.2%	30.3%	32.5%	-4.1%	10.3%	26.1%
C=COC(=O)NC(C(=O)O)C(C)CC (stereo not given)	43.1%	18.6%	44.4%	24.9%	-5.35%	34.9%
CS(=O)(=O)CCC(N)P(=O)(O)O (stereo not given)	-45.9%	-47.9%	-48.5%	-9.4%	-21.8%	-30.8%
